This passage reports growth inhibition results from PubChem BioAssay (NCI).

This is part of a sample that, as a whole, favours compounds with a hit. Of some 79,000 tested, about 15% had one in any assay. Unmarked numbers belong to inactive results. The source made the active and inactive calls. Cut-off read from the data, not from the text of the source: active = growth inhibition above about 70%; inactive = the rest.

The nature of assay [1]: NCI Yeast Anticancer Drug Screen. Data for the rad50 strain (AID 155).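 Note: 0% = growth of vehicle-only cultures of the same strain.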 To be noted: S. cerevisiae rad50 strain growth inhibition, active compounds read high. A digest of the protocol: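 Readout: growth inhibition relative to vehicle-treated cultures. Compound exposure was carried out in a genetically defined yeast strain deficient in DNA damage repair.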
Assay [2] is described as follows: NCI Yeast Anticancer Drug Screen. Data for the mec2-1 strain (AID 157). To be noted: S. cerevisiae mec2-1 strain, active compounds read high. In outline:
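Using mec2-1 yeast: add compound, measure growth, express inhibition versus vehicle-treated cultures.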

Assay [3] in a line: NCI Yeast Anticancer Drug Screen. Data for the sgs1 mgt1 strain (AID 161).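 Note: 0% = growth of cultures given vehicle only.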 To be noted: S. cerevisiae sgs1 mgt1 strain, active compounds read high. In outline: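 Compounds are added to genetically altered yeast, and growth is compared with cultures given vehicle alone to give percent inhibition.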
Assay [4] in a line: NCI Yeast Anticancer Drug Screen. Data for the cln2 rad14 strain (AID 165).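 Note: 0% = growth equal to vehicle treated cultures.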 To be noted: S. cerevisiae cln2 rad14 strain, active compounds read high. A digest of the protocol:
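Yeast strain cln2 rad14, bearing defects in cell cycle control and DNA repair, serves as the test system; values reflect growth inhibition compared with vehicle.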

A short description of assay [5]: NCI Yeast Anticancer Drug Screen. Data for the bub3 strain (AID 167). The note with it: S. cerevisiae bub3 mutant strain, active compounds read high. A digest of the protocol:
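Readout: yeast growth inhibition, expressed relative to vehicle-only wells. The test organism is a mutant strain from a panel with lesions in DNA repair or checkpoint genes.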

Assay [6] is described as follows: NCI Yeast Anticancer Drug Screen. Data for the mlh1 rad18 strain (AID 175). The note with it: S. cerevisiae mlh1 rad18 strain growth inhibition, active compounds read high. A digest of the protocol:
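Steps: expose repair-defective yeast to compound; measure growth; express inhibition against vehicle-treated controls.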

Where [7] appears, read: at 5.0 µM (retest, dose inferred, filed as 0.5).
[8] abbreviates: at 50.0 µM (retest, dose inferred, filed as 5.0).

As to `O=C(O)c1ccc(Br)cc1C(=O)c1ccccc1`, the growth inhibition in assay [1] (setting [7]) was -18%; in assay [1] (setting [8]), -15%; in assay [1] (at 50.0 µM), 1.15%; in assay [2] (setting [7]), -19%; in assay [2] (setting [8]), 10%; in assay [2] (at 50.0 µM), 9.45%. Further, the growth inhibition in assay [3] (setting [7]) is -2%; in assay [3] (setting [8]) it was 1%; in assay [3] (at 50.0 µM), -3.3%; in assay [4] (setting [7]), 31%; in assay [4] (setting [8]) it was -38%; in assay [4] (at 50.0 µM) it was 11.8%. Moreover, the growth inhibition in assay [5] (setting [7]) was 8%; in assay [5] (setting [8]) it was -18%; in assay [5] (at 50.0 µM), 6.35%; in assay [6] (setting [7]) it was -11%; in assay [6] (setting [8]) it was 6%; in assay [6] (at 50.0 µM), -20.4%.

For the compound `Cc1nc2c(O)c3c(c(O)c2nc1C)C1C=CC3CC1`, the growth inhibition in assay [1] (setting [7]) was 30%; in assay [1] (setting [8]), 83% (active); in assay [1] (at 50.0 µM) it was 64%; in assay [2] (setting [7]), 16%; in assay [2] (setting [8]) it was 89% (active); in assay [2] (at 50.0 µM) it was 66.2%. Moreover, the growth inhibition was 30% in assay [3] (setting [7]); 84% (active) in assay [3] (setting [8]); 77.5% (active) in assay [3] (at 50.0 µM); 22% in assay [4] (setting [7]); 30% in assay [4] (setting [8]); 14.2% in assay [4] (at 50.0 µM). For the same compound, the growth inhibition in assay [5] (setting [7]) was 39%; in assay [5] (setting [8]), 91% (active); in assay [5] (at 50.0 µM), 84.7% (active); in assay [6] (setting [7]), 20%; in assay [6] (setting [8]) it was 82% (active); in assay [6] (at 50.0 µM), 14.2%.

In the case of `COc1ccc(OC)c2c(=S)c3ccccc3[nH]c12`, the growth inhibition in assay [1] (setting [7]) is -1%; in assay [1] (setting [8]), 75% (active); in assay [1] (at 50.0 µM), 85.3% (active); in assay [2] (setting [7]), 0%; in assay [2] (setting [8]) it was 44%; in assay [2] (at 50.0 µM) it was 26.2%. Moreover, the growth inhibition in assay [3] (setting [7]) was -5%; in assay [3] (setting [8]), 43%; in assay [3] (at 50.0 µM), 60.6%; in assay [4] (setting [7]), -5%; in assay [4] (setting [8]), -5%; in assay [4] (at 50.0 µM), 40.6%. Moreover, the growth inhibition in assay [5] (setting [7]) is -6%; in assay [5] (setting [8]) it was 37%; in assay [5] (at 50.0 µM), 60.2%; in assay [6] (setting [7]) it was -5%; in assay [6] (setting [8]), 65%; in assay [6] (at 50.0 µM), 91.1% (active).

As for `CCCCCCCCc1ccc2c3ccccc3c3ccccc3c2c1`, the growth inhibition was -9% in assay [1] (setting [7]); -12% in assay [1] (setting [8]); 76.8% (active) in assay [1] (at 50.0 µM); -19% in assay [2] (setting [7]); -5% in assay [2] (setting [8]); 60.4% in assay [2] (at 50.0 µM). In addition, the growth inhibition in assay [3] (setting [7]) is -19%; in assay [3] (setting [8]), -3%; in assay [3] (at 50.0 µM), 65.8%; in assay [4] (setting [7]), -1%; in assay [4] (setting [8]), -12%; in assay [4] (at 50.0 µM) it was 3.05%. The growth inhibition in assay [5] (setting [7]) is -1%; in assay [5] (setting [8]), -10%; in assay [5] (at 50.0 µM), 8.65%; in assay [6] (setting [7]) it was 23%; in assay [6] (setting [8]), 6%; in assay [6] (at 50.0 µM), 58.9%.

As for `C[N+](C)(C)CCN(Cc1cccs1)c1ccccn1`, the growth inhibition in assay [1] (setting [7]) was -2%; in assay [1] (setting [8]), -9%; in assay [1] (at 50.0 µM), 20.2%; in assay [2] (setting [7]), 8%; in assay [2] (setting [8]) it was -16%; in assay [2] (at 50.0 µM), 29.9%. For the same compound, the growth inhibition is 2% in assay [3] (setting [7]); -20% in assay [3] (setting [8]); -37.8% in assay [3] (at 50.0 µM); -27% in assay [4] (setting [7]); -111% in assay [4] (setting [8]); 72.2% (active) in assay [4] (at 50.0 µM). Moreover, the growth inhibition in assay [5] (setting [7]) was -4%; in assay [5] (setting [8]) it was -10%; in assay [5] (at 50.0 µM), -4.2%; in assay [6] (setting [7]) it was -3%; in assay [6] (setting [8]) it was -13%; in assay [6] (at 50.0 µM), -2.15%.

On to `CCN(CC)CCC(=O)c1ccc(Oc2ccc(C)cc2)cc1`, for which the growth inhibition in assay [1] (setting [7]) was 13%; in assay [1] (setting [8]), 71% (active); in assay [1] (at 50.0 µM), 29.9%; in assay [2] (setting [7]) it was 6%; in assay [2] (setting [8]), 36%; in assay [2] (at 50.0 µM), 40.2%. The growth inhibition in assay [3] (setting [7]) is 24%; in assay [3] (setting [8]), 75% (active); in assay [3] (at 50.0 µM) it was 58%; in assay [4] (setting [7]), 15%; in assay [4] (setting [8]) it was 93% (active); in assay [4] (at 50.0 µM), 24.9%. The growth inhibition in assay [5] (setting [7]) was 18%; in assay [5] (setting [8]), 89% (active); in assay [5] (at 50.0 µM), 67%; in assay [6] (setting [7]), 22%; in assay [6] (setting [8]), 81% (active); in assay [6] (at 50.0 µM) it was 53.1%.

On to `O=c1oc2c(-c3ccccc3)cccc2c(O)c1-c1ccccc1`, for which the growth inhibition in assay [1] (setting [7]) was -2%; in assay [1] (setting [8]) it was 58%; in assay [1] (at 50.0 µM), 48.6%; in assay [2] (setting [7]) it was -2%; in assay [2] (setting [8]), 86% (active); in assay [2] (at 50.0 µM), 60.2%. Also, the growth inhibition in assay [3] (setting [7]) is 3%; in assay [3] (setting [8]), 87% (active); in assay [3] (at 50.0 µM) it was 58.9%; in assay [4] (setting [7]) it was 0%; in assay [4] (setting [8]), 36%; in assay [4] (at 50.0 µM), 33%. The growth inhibition is -4% in assay [5] (setting [7]); 79% (active) in assay [5] (setting [8]); 55% in assay [5] (at 50.0 µM); 0% in assay [6] (setting [7]); 81% (active) in assay [6] (setting [8]); 70.5% (active) in assay [6] (at 50.0 µM).

`Cn1cccc1C(/C=C/c1ccccc1[N+](=O)[O-])c1cccn1C`: the growth inhibition in assay [1] (setting [7]) was -2%; in assay [1] (setting [8]), 20%; in assay [1] (at 50.0 µM) it was 18.2%; in assay [2] (setting [7]), 4%; in assay [2] (setting [8]), 4%; in assay [2] (at 50.0 µM), 6.4%. Also, the growth inhibition was -12% in assay [3] (setting [7]); 8% in assay [3] (setting [8]); 20.9% in assay [3] (at 50.0 µM); 17% in assay [4] (setting [7]); 37% in assay [4] (setting [8]); 4.35% in assay [4] (at 50.0 µM). Also, the growth inhibition is -3% in assay [5] (setting [7]); 41% in assay [5] (setting [8]); 17.6% in assay [5] (at 50.0 µM); -15% in assay [6] (setting [7]); 21% in assay [6] (setting [8]); 20.2% in assay [6] (at 50.0 µM).

`CN(C)c1ccc(N=Nc2ccc(/C=C3\CCOC3=O)cc2)cc1`: the growth inhibition in assay [1] (setting [7]) was -4%; in assay [1] (setting [8]), 4%; in assay [1] (at 50.0 µM) it was -3.65%; in assay [2] (setting [7]) it was -5%; in assay [2] (setting [8]), -1%; in assay [2] (at 50.0 µM) it was 19.4%. Moreover, the growth inhibition in assay [3] (setting [7]) was -6%; in assay [3] (setting [8]), -6%; in assay [3] (at 50.0 µM) it was -0.65%; in assay [4] (setting [7]) it was -3%; in assay [4] (setting [8]), 4%; in assay [4] (at 50.0 µM) it was 37.2%. The growth inhibition in assay [5] (setting [7]) is -3%; in assay [5] (setting [8]) it was 7%; in assay [5] (at 50.0 µM) it was -2.45%; in assay [6] (setting [7]), -1%; in assay [6] (setting [8]), 3%; in assay [6] (at 50.0 µM) it was 12.4%.

With `ICCCCCCCCCC[n+]1ccc2ccccc2c1`, the growth inhibition in assay [1] (setting [7]) was 32%; in assay [1] (setting [8]) it was 98% (active); in assay [1] (at 50.0 µM), 88.9% (active); in assay [2] (setting [7]), 89% (active); in assay [2] (setting [8]), 99% (active); in assay [2] (at 50.0 µM) it was 89.8% (active). In addition, the growth inhibition is 52% in assay [3] (setting [7]); 99% (active) in assay [3] (setting [8]); 89.3% (active) in assay [3] (at 50.0 µM); 42% in assay [4] (setting [7]); 99% (active) in assay [4] (setting [8]); 85.4% (active) in assay [4] (at 50.0 µM). In addition, the growth inhibition in assay [5] (setting [7]) was 78% (active); in assay [5] (setting [8]), 99% (active); in assay [5] (at 50.0 µM) it was 92.7% (active); in assay [6] (setting [7]) it was 28%; in assay [6] (setting [8]), 96% (active); in assay [6] (at 50.0 µM), 90.5% (active).
